Source: PubChem (The Scripps Research Institute Molecular Screening Center)
Most compounds without a hit are left out; they make up all but 2.4% or so of the library.
LEDGF integ inh: blocks HIV-1 LEDGF/p75-dependent DNA integration; TR-FRET IN-LEDGF/p75 DNA integration, Eu/Cy5; inhibition, % at 3.7 µM; hit rate 0.64% among 370,000; AID 743269;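 active means inhibition above the screen-wide mean plus 3 SD, cut at about 13% in these data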;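 further: signal is the Cy5 over europium emission ratio at 671 and 618 nm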
UHRF1 binding: human UHRF1 methylated DNA binding inhibitors | Q96T88 | UHRF1 binding to methylated oligo, TR-FRET | inhibition, % at 4.4 µM | hit rate 0.75% among 370,000 | AID 687016; in the data active means inhibition above about 21%;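 further: UHRF1 SRA domain binding a hemimethylated CpG hairpin DNA probe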
PLCb3 inh: inhibitors of human phospholipase C beta3; Q01970; Purified PLC-beta3, fluorogenic substrate, fluorescence; inhibition, % at 12.2 µM; hit rate 0.18% among 370,000; in the data active means inhibition above about 11%
MBD2 DNA inh: blocks human MBD2 binding to methylated DNA. hit rate 0.31% among 370,000. AID 686964. inhibition, % at 4.4 µM. TR-FRET, MBD2 binding to methylated oligonucleotide. Q9UBB5; in the data active means inhibition above about 13%
PLC-gamma1 inh: PLC-gamma1 (human) inhibition, primary screen | purified PLC-gamma1, fluorogenic substrate, fluorescence | inhibition, % at 12.2 µM | hit rate 0.84% among 370,000; in the data active means inhibition above about 9.5%
Target sequence (P19174 whole entry, looked up): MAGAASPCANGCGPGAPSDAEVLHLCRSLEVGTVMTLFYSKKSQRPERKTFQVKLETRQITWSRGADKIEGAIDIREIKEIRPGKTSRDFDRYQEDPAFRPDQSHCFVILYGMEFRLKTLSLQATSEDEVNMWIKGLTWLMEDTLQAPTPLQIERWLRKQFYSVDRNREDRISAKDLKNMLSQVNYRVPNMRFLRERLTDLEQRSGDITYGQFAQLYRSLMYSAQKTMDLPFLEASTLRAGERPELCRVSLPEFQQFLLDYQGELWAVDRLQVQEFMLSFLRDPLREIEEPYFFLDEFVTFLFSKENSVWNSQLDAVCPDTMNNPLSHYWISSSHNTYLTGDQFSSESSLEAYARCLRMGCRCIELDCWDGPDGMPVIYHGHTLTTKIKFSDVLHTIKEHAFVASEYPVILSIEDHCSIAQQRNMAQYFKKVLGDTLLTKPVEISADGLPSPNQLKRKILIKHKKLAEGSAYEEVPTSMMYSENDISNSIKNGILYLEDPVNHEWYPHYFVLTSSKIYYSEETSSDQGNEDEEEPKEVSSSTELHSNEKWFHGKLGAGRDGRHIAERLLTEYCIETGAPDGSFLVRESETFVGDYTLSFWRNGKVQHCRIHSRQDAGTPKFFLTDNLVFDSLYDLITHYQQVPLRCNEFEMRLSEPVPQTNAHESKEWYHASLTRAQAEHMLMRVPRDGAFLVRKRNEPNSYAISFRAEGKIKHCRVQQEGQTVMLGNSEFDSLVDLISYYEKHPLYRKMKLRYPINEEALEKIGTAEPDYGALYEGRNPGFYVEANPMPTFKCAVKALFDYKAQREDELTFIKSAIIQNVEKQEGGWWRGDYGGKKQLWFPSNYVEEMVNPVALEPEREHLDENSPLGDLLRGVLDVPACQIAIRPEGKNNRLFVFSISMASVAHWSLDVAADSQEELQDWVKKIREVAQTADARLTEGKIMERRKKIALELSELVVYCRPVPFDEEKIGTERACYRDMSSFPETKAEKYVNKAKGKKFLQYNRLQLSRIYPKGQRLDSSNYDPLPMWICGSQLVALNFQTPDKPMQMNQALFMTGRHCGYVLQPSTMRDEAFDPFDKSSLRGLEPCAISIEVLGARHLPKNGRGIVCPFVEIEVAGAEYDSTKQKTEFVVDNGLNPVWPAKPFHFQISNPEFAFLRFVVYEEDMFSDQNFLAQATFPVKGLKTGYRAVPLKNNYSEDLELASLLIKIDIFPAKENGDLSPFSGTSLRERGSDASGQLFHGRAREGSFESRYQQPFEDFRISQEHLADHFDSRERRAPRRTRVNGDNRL
A number is an active result; i = inactive.

SMILES	LEDGF integ inh	UHRF1 binding	PLCb3 inh	MBD2 DNA inh	PLC-gamma1 inh
COc1ccc(CCNC(=O)c2cc3c(=O)n4ccccc4nc3n(CCCN3CCOCC3)c2=N)cc1	i	24	i	i	i
COC(=O)[C@]12C[C@H](CC(=O)N3CCN(C(=O)c4ccco4)CC3)C(=O)N(CCc3ccc(OC)c(OC)c3)C1=C[C@H](C(C)(C)C)O[C@@H]2C	i	i	i	i	i
CCCCOc1ccc(C(=O)NC2CCCCN(Cc3ccc(Cl)cc3)C2=O)cc1 (stereo not drawn)	i	i	i	i	i
Cc1ccc(C(C(=O)NC2CCCCC2)N(CCC(C)C)C(=O)CNC(=O)c2ccco2)o1 (stereo not drawn)	i	21	i	i	i
COc1ccc2[nH]c3c(c2c1)CCN[C@]31C(=O)N(Cc2ccccc2)c2ccccc21	i	i	i	i	i
Cc1ccc(S(=O)(=O)NCC2CCC(C(=O)NCc3ccc4c(c3)OCO4)CC2)cc1 (stereo not drawn)	i	i	i	i	i
CC(=O)Nc1ccc(NC2=C/C(=N/S(=O)(=O)c3cccs3)c3ccccc3C2=O)cc1	50	i	i	i	11
CN1Cc2nnn(Cc3ccccc3)c2-c2ccccc2S1(=O)=O	i	i	i	i	i
CN1CCN(c2ccc3c(c2)Oc2ccccc2CN(Cc2cn(Cc4cccc(C(F)(F)F)c4)nn2)S3(=O)=O)CC1	i	i	i	i	i
C[C@H](O)[C@@H]1CN2CCc3c([nH]c4c(-c5ccc6c(c5)OCO6)cccc34)[C@@H]2C[C@@H]1N(C)C(=O)c1ccccc1F	i	i	i	i	i
O=C(NCc1cccs1)C1CCN(S(=O)(=O)c2ccc([N+](=O)[O-])cc2)CC1	i	i	i	i	i
CCOC(=O)N1CCC(NC(=O)c2cc(C(=O)NCc3cccc(Cl)c3)ccc2CO)CC1	i	i	i	i	i
NC(=O)[C@H]1CC2(CC(c3cccc(NC(=O)CC(c4ccccc4)c4ccccc4)c3)=NO2)CN1C(=O)C(c1ccccc1)c1ccccc1 (stereo partly drawn)	i	i	i	i	12.9
COc1ccc(S(=O)(=O)N2CCOCC2)cc1NC(=O)c1cccc(-n2cccc2)c1	i	i	i	i	i
CCNc1ccc([N+](=O)[O-])cc1	i	41	i	i	i
CCSc1nnc(NC(=O)c2ccccc2C)s1	i	24	i	i	i
Cc1ccc(C)c(C(=O)CCC(=O)OCn2nnc3ccccc3c2=O)c1	i	i	i	i	i
O=C(Nc1ccccc1N1CCOCC1)c1cnccn1	i	37	i	i	i
COC(=O)C(C(=O)OC)[C@@H]1C=C[C@H](C[N+](=O)[O-])N(C(C)=O)C1	i	i	i	i	11.8
CC[C@@H](CCCCCCCn1ccc2ccccc21)CCC(=O)N(c1ccccc1)c1ccccc1	i	i	i	i	i
OC(CC#CCN1CCCC1)(c1ccccc1)c1ccccc1	i	22	i	i	i
O=C(NNC(=O)c1cc(-c2ccccc2)nc2ccccc12)Nc1cccc(Cl)c1	i	81	i	i	i
Brc1ccc(-c2cnc(-c3cccs3)o2)cc1	i	21.5	i	i	i
Cc1c(Cl)cccc1NC(=S)NCCC(c1ccccc1)c1ccccc1	i	i	i	i	10.1
C=C(C)C(=O)Nc1cccc(C2=NOC3(C2)C[C@H](C(N)=O)N(C(=O)c2ccccc2)C3)c1 (stereo partly drawn)	i	25.9	i	i	i
SMILES	LEDGF integ inh	UHRF1 binding	PLCb3 inh	MBD2 DNA inh	PLC-gamma1 inh
COC(=O)[C@]12C[C@H](CC(=O)N3CCC(c4ccccc4)CC3)C(=O)N(Cc3ccco3)C1=C[C@H](COCc1ccccc1)O[C@@H]2C	i	i	i	i	i
CCC(Cc1ccccc1)NCc1c(C(=O)O)c(C)n(Cc2ccccc2)c1C (stereo not drawn)	i	29.7	i	i	i
CCc1ccc(S(=O)(=O)/N=C2\C=C(NS(=O)(=O)c3ccccc3)C(=O)c3ccccc32)cc1	i	i	i	i	i
CCOC(=O)CNC(=O)C1(c2ccccc2)CCCC1	i	i	i	i	i
COC(=O)[C@]12C[C@H](CC(=O)N3CCCC3)C(=O)N(CCC3=CCCCC3)C1=C[C@H](C(C)C)O[C@@H]2C1CC1	i	i	i	i	i
COc1ccccc1OCCSc1nc2ccccc2n1CCC(=O)O	i	34	i	i	i
N#C/C(=C\c1ccc(O)cc1)C(=O)N1CCCC1	i	21	i	i	i
O=C(c1cccc(F)c1)n1ccc2ccc(-c3ccc4ccn(Cc5ccccc5)c4c3)cc21	i	i	i	i	i
CN1CCC(CO)(Cc2ccccc2)CC1	i	22	i	i	i
CCn1c(SCC(N)=O)nc2ccccc2c1=O	i	25	i	i	i
Cn1c(=O)n(Cc2ccccc2)c(=O)c2c1nc1n2CCCN1Cc1ccccc1	i	i	i	i	11.1
CN(C)S(=O)(=O)n1cc(/C=C(\NC(=O)c2ccccc2F)C(=O)N2CCCCC2)c2ccccc21	i	24	i	i	i
CC(C)(C)OC(=O)C[C@H]1C/C=C\C[C@H](CC(=O)NCCO)C(=O)NCCOC1=O	i	i	i	i	i
Cc1ccc(Cl)cc1N1CCN(C(=O)CCS(=O)(=O)c2ccc3c(c2)NC(=O)CO3)CC1	i	23	i	i	i
COc1ccc(C(=O)c2[nH]c(N)c(C(=O)c3ccccc3)c2-c2ccc(OC)c(OC)c2)cc1	i	i	i	i	i
COc1ccc(OC)c(CNc2c(C=O)c(=O)[nH]c3ccccc23)c1	i	43.2	i	i	i
NC(=O)Nc1cccc2ccccc12	i	i	i	i	i
COc1ccc(/C=C/C(=O)NCC(=O)N2CCC(N(C)CCN3CCOCC3)CC2)cc1OC	i	22	i	i	i
CCOC(=O)[C@]12CCCC=C1N(Cc1ccc(OC)cc1)C(=O)[C@@H]2CC(=O)N1CCN(C(=O)c2ccco2)CC1	i	i	i	i	i
c1ccc(-c2ccc3nnnn3n2)cc1	i	i	i	i	i
COc1ccc(-n2c(SCC(=O)NCCCSC)nnc2-c2ccncc2)cc1	i	i	i	i	i
O=C(Nc1ccccc1)/C(=C/c1ccc2c(c1)OCO2)NC(=O)c1ccco1	i	21	i	i	i
Cc1ccc(NC(=O)C2Cc3ccccc3O/C2=N\O)cc1C (stereo not drawn)	i	21.4	i	i	i
O=Cc1c(NCc2ccccc2F)c2ccccc2[nH]c1=O	i	i	i	i	i
CCCc1nc2ccc(Br)cn2c1Cc1cccc(Cl)c1	i	21	i	i	i
